SMILES strings stand for the structures. Compounds without any hit were thinned out: in the full panel of roughly 83,000, 20% have a hit.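 How to read the values: 0–100, growth inhibition (40 = 60% inhibited); 0, no net growth; -100 to 0, cell death (-40 = 40% of starting cells died; -100 = all dead).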 A number with no mark means an inactive call. The source made the active and inactive calls. Rule for the calls: active = growth percent below 10; inactive = the rest.

Data on 39 compounds can be found in PubChem BioAssay (NCI).

This assay has as its system EKVX NSCLC. Kind of assay: NCI-60 one-dose screen, 48 h (100 = growth as untreated, 0 = no growth, -100 = all killed). To be noted: 10 µM unless noted.
Regarding `CN1C(=O)N(C)C2C1NN=c1s/c(=C\c3ccc(Cl)cc3Cl)c(=O)n12` (centres undefined), the growth is 50.1%.
The same measure for `COc1ccc2occ(C3=C(c4c[nH]c5ccccc45)C(=O)NC3=O)c2c1`: 49.4%; for `CCN1CCN(C(=S)SCC(=O)Nc2nc3ccc(C)cc3s2)CC1`: 122%; for `Cc1c(-c2csc(-n3nc(C(F)(F)F)cc3C(F)(F)F)n2)no[n+]1[O-]`: 69.6%.
The same measure for `N#C/C(=C\c1c(-c2ccccc2)[nH]c2ccccc12)S(=O)(=O)c1ccccc1`: 61.7%; for `CC(=O)O[C@@H]1/C=C/C(=O)N[C@@H](C)CCC/C=C/[C@@H]2CCC[C@H]21`: 116%; for `CN1C(=O)N(C)C2C1NN=c1s/c(=C\c3ccc([N+](=O)[O-])cc3)c(=O)n12` (centres undefined): 87.5%.
`O=C(N=Nc1c(O)[nH]c2ccccc12)c1oc2ccccc2c1CN1CCN(c2ccccc2)CC1`: the growth was 4.35% (active).
`COC(=O)/C(=C\c1c(-c2ccccc2)[nH]c2ccccc12)S(C)(=O)=O`: the growth was 58%.
Consider `COc1ccccc1C1=C(Br)C(=O)c2nc(C)ccc2C1=O`, for which the growth was 99.5%.
The same measure for `Cc1cccc2c(=O)c3c(sc12)c(N1CCNCC1)nc1ccccc13`: 68.9%; for `CCN(CC)CCNC(=O)C(Cl)=C1C(Cl)=C(Cl)C(Cl)=C1Cl`: 87.8%.
In the case of `N#CC(C#N)=Cc1c(-c2ccccc2)[nH]c2ccccc12`, the growth is 66%.
The same measure for `C=CCN1C(=O)/C(=c2\sc3n(c2=O)NC2C(N=3)N(CC)C(=O)N2CC)c2ccccc21` (centres undefined): 49.2%; for `CC(C)Cn1c2c(c(=S)[nH]c1=O)CCC2`: 102%.
Consider `COC(=O)/C(=C\c1c(C)[nH]c2ccccc12)S(=O)(=O)c1ccccc1`, for which the growth was 61.3%.
The value for `CCCCN1CCN(c2ccc3nc(-c4ccc5nc(-c6ccc(C(F)(F)F)cc6)[nH]c5c4)[nH]c3c2)CC1` was -72.4% (active); that for `CN1C(=O)N(C)C2C1NN=c1s/c(=C\c3c[nH]c4ccccc34)c(=O)n12` (centres undefined) was 51.7%.
The same measure for `Cc1ccc2c(n1)C(=O)C(Oc1ccc(Br)cc1)=CC2=O`: 104%.
For `COc1cc(/C=C2\Oc3cc(OCCCN4CCCC4)ccc3C2=O)cc(OC)c1`, the growth is 77.1%.
The same measure for `Cc1cccc(NC(=O)c2sc3nc4c(cc3c2N)CCCC4)c1C`: 45.4%; for `CCN1C(=O)N(CC)C2Nn3c(s/c(=C4\C(=O)N(C(C)C)c5ccccc54)c3=O)=NC21` (centres undefined): 29.9%; for `O=C1/C=C/[C@@H](O)[C@@H]2C[C@@H](O)C[C@H]2/C=C/CCCCO1`: 20.6%.
The same measure for `CCOC(=O)c1sc(-c2ccc(OS(=O)(=O)c3ccc(Br)s3)c(C=O)c2)nc1C`: 85.6%; for `CNCCNc1nc2ccccc2c2c(=O)c3cccc(C)c3sc12`: 46.4%.
The same measure for `O=C(CN1C=NC2C(N3CCOCC3)=NC=NC21)c1ccc(Br)cc1` (centres undefined): 97.6%.
Take `COc1ccc(OC)c(NC(=O)/C(C#N)=C/c2ccco2)c1`: the growth was 94%.
The value for `CCN1C(=O)N(CC)C2C1NN=c1s/c(=C3\C(=O)N(CC(C)(C)C)c4ccccc43)c(=O)n12` (centres undefined) was 49.6%; that for `CCN1C(=O)N(c2ccccc2)C2NN=c3s/c(=C4\C(=O)N(C(C)C)c5ccccc54)c(=O)n3C21` (centres undefined) was 55.9%.
Take `COc1ccc(C2=C(c3cccc(OC)c3)C(=O)c3ccc(C)nc3C2=O)cc1`: the growth is 75.3%.
For `CN1C(=O)N(C)C2Nn3c(s/c(=C\c4ccc(Cl)cc4Cl)c3=O)=NC21` (centres undefined), the growth was 65.1%.
As to `COc1cccc(C(=O)Cn2cc(/C=C(\C#N)S(=O)(=O)c3ccccc3)c3ccccc32)c1`, the growth is 114%.
For the compound `CCCN1C(=O)N(CCC)C2C1NN=c1s/c(=C3\C(=O)N(C(C)C)c4ccccc43)c(=O)n12` (centres undefined), the growth is 51%.
For `N#C/C(=C\c1c(-c2ccccc2)[nH]c2ccccc12)C(=O)c1ccccc1`, the growth was 68.5%.
As for `COC(=O)/C(CCC=C(C)C)=C1\[C@@H](OC(C)=O)C[C@@]2(C)[C@H]1CC(=O)[C@H]1[C@@]3(C)CC[C@H](NCc4ccccc4)[C@@H](C)[C@@H]3CC[C@@]12C`, the growth was 87.9%.
For `O=C1C(=O)c2c(ccc3ccccc23)-c2ccccc21`, the growth was 100%.
For the compound `CCOC(=O)c1ccc(N=Cc2sc(=O)[nH]c2O)cc1`, the growth is 93.4%.
The value for `COC(=O)c1c2c(c(C)[n+]([O-])c1C)C(=O)C(NCc1ccc(Br)cc1)=CC2=O` was 31.8%; that for `COc1ccc2[nH]c(O)c(N=NC(=O)c3oc4ccccc4c3C)c2c1` was 37.3%.
